Measurements taken from ChEMBL document CHEMBL3988442, “University of Dundee, Small-Polar-MMV Screening Library” (2021).
For part of these data: Entries with a potency or affinity are not part of this list.

Key:
Parameters in all cases: scale not given: direction of the effect not stated beside the values
[1] = molecular target: Protein translocase subunit SecA (Escherichia coli (strain K12)) (UniProt P10408); assay: Assay to Identify E. coli SecA ATPase Inhibitors; format: functional; details: 30 µM
[2] = molecular target: T1, Ubiquitin-activating enzyme e1, putative (Leishmania donovani (strain BPK282A1)) (UniProt E9BSI1); assay: Leishmania donovani Ubiquitin Activating Enzyme (LdE1); format: functional; details: 30 µM
T1 sequence (whole entry): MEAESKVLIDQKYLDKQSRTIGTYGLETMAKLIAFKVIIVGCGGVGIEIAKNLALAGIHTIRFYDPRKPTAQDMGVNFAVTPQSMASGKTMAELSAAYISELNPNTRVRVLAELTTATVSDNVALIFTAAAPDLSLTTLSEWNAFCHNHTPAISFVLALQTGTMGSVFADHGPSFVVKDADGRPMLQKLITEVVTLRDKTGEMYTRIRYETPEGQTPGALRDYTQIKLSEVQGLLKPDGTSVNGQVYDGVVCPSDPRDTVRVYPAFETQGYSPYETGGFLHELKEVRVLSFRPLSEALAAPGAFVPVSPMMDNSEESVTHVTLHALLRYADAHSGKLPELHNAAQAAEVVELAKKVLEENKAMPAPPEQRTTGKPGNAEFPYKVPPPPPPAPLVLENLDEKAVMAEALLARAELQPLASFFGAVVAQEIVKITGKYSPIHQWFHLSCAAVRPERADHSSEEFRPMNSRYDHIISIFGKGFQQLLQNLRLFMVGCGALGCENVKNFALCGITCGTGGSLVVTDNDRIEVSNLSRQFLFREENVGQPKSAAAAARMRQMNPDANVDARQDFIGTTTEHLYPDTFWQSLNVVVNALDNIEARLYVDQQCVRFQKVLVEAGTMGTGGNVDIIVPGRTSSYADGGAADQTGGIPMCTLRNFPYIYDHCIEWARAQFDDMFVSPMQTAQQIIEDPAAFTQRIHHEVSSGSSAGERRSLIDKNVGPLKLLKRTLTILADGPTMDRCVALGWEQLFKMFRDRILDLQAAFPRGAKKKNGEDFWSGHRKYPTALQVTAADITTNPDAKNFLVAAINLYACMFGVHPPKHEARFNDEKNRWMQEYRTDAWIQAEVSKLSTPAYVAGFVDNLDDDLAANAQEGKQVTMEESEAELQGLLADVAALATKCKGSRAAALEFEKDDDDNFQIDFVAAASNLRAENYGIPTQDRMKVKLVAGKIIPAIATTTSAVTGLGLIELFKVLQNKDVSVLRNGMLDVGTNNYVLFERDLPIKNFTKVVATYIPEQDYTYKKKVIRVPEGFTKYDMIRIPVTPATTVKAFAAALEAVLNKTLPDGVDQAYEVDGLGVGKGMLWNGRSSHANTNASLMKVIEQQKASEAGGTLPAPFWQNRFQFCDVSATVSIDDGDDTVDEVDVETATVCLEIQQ

[3] = molecular target: Sialic acid-binding Ig-like lectin 9 (Homo sapiens) (UniProt Q9Y336); assay: Hs-Siglec9 ALPHAscreen SOP 20170721; details: 10 µM
Trypanosoma cruzi = assay: Trypanosoma cruzi phosphomannomutase and mannose-1-phosphate guanylyltransferase assay; format: functional; details: 10 µM
[4] = molecular target: T2, Arginase-2, mitochondrial (Homo sapiens) (UniProt P78540); assay: in vitro enzyme assay to detect the production of urea directly proportional to the activity of Arginase II; format: functional; details: 33.3 µM; further: in the data most compounds retested in dose-response had high values
T2 sequence (whole entry): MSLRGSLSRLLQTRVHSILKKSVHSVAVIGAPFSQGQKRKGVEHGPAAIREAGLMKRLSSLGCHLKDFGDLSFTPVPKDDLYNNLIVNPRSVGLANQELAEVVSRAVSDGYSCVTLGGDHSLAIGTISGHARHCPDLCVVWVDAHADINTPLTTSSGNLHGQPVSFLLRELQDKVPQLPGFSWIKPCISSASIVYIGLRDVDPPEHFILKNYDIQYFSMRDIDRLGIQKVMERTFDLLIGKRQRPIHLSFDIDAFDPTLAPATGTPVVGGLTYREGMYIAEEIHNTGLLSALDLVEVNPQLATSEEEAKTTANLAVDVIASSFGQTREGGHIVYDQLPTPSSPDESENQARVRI

[5] = molecular target: T3, Proteasome subunit beta (Trypanosoma cruzi) (UniProt O96673); assay: Trypanosoma cruzi proteasome chymotrypsin-like activity (TcProtChymo) assay.; further: in the data most compounds retested in dose-response had high values; format: functional; details: 9.37 µM
T3 sequence (whole entry): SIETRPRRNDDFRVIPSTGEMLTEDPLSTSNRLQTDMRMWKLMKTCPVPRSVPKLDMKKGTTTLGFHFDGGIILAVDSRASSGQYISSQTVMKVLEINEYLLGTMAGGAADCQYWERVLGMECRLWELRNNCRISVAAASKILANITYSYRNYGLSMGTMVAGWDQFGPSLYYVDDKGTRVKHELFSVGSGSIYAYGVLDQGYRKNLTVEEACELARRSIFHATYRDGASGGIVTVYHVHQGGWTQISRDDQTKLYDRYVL

Homo sapiens = species: Homo sapiens; assay: To identify inhibition of the IFN signalling (Jak-Stat) pathway via expression of an eGFP reporter gene under the control of an IFN-stimulated response element (ISRE) containing MxA promoter.; format: functional; details: 30 µM
[6] = molecular target: T4, Tyrosyl-tRNA synthetase, putative (Trypanosoma cruzi (strain CL Brener)) (UniProt Q4DSP6); assay: Trypanosoma cruzi tyrosyl tRNA synthetase (TcYRS) _High Tyrosine SOP; format: functional; details: 30 µM; further: in the data most compounds retested in dose-response had high values
T4 sequence (whole entry): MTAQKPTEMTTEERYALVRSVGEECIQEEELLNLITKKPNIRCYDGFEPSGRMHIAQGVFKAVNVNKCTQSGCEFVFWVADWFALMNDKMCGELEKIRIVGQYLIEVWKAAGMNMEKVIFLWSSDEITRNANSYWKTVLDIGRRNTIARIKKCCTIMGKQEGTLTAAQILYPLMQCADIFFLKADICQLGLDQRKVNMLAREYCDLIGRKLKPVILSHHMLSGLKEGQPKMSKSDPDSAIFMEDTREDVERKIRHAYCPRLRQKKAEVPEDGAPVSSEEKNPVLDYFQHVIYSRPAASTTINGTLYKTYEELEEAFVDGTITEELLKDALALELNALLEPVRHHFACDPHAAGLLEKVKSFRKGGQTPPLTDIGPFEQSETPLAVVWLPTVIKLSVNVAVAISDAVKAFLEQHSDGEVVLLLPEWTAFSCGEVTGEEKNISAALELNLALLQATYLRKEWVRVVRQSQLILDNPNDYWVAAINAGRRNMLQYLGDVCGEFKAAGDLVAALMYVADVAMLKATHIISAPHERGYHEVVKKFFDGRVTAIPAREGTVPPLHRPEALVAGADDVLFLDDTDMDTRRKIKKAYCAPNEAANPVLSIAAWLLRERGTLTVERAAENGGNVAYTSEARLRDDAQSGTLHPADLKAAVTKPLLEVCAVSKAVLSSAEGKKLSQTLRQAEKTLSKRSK

[7] = molecular target: T4, Tyrosyl-tRNA synthetase, putative (Trypanosoma cruzi (strain CL Brener)); assay: Trypanosoma cruzi tyrosyl tRNA synthetase (TcYRS) SOP; format: functional; details: 30 µM
[8] = molecular target: Chromo domain-containing protein 1 (Saccharomyces cerevisiae (strain ATCC 204508 / S288c) (Baker's yeast)) (UniProt P32657); assay: ScCHD-1 Enzyme Inhibition Assay; format: functional; details: 30 µM; further: in the data most compounds retested in dose-response had high values
Sequence of Chromo domain-containing protein 1 (Saccharomyces cerevisiae (strain ATCC 204508 / S288c) (Baker's yeast)) (P32657 whole entry, the tested form may be a part): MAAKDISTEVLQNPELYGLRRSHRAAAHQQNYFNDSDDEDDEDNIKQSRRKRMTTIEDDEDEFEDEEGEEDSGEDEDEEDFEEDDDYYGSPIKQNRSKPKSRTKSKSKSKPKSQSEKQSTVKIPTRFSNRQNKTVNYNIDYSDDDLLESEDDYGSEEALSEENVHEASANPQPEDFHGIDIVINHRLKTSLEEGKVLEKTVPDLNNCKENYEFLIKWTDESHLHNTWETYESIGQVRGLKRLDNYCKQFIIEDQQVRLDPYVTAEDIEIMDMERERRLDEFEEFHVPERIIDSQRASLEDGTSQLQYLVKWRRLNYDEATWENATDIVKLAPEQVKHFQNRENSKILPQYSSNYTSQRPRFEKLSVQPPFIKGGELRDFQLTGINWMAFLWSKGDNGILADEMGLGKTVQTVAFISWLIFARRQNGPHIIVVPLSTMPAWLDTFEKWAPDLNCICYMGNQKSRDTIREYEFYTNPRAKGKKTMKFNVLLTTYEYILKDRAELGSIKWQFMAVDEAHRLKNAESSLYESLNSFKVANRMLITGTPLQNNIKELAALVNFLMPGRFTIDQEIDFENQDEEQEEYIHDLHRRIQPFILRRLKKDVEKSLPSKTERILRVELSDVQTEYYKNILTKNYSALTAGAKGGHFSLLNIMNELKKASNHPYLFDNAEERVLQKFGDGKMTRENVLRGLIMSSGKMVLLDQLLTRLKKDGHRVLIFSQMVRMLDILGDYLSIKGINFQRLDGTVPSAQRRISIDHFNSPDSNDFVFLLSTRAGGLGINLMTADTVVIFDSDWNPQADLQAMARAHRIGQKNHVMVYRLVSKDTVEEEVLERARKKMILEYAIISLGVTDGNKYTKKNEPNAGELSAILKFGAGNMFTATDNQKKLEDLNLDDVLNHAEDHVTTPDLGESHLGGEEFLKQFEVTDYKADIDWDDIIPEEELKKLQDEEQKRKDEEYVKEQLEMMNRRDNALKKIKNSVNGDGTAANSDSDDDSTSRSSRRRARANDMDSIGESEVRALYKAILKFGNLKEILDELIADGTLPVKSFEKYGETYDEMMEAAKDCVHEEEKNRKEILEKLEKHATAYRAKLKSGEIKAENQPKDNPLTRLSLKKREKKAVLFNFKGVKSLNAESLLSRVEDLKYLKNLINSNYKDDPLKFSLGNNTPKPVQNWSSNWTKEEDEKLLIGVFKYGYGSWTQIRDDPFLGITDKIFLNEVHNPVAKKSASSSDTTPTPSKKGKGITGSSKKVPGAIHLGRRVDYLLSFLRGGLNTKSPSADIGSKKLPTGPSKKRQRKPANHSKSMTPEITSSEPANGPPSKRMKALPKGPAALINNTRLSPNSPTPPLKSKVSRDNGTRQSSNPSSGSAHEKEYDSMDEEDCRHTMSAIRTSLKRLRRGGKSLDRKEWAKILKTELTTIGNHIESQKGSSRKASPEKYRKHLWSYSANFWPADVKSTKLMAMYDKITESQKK

Sequence of Protein translocase subunit SecA (Escherichia coli (strain K12)) (P10408 whole entry): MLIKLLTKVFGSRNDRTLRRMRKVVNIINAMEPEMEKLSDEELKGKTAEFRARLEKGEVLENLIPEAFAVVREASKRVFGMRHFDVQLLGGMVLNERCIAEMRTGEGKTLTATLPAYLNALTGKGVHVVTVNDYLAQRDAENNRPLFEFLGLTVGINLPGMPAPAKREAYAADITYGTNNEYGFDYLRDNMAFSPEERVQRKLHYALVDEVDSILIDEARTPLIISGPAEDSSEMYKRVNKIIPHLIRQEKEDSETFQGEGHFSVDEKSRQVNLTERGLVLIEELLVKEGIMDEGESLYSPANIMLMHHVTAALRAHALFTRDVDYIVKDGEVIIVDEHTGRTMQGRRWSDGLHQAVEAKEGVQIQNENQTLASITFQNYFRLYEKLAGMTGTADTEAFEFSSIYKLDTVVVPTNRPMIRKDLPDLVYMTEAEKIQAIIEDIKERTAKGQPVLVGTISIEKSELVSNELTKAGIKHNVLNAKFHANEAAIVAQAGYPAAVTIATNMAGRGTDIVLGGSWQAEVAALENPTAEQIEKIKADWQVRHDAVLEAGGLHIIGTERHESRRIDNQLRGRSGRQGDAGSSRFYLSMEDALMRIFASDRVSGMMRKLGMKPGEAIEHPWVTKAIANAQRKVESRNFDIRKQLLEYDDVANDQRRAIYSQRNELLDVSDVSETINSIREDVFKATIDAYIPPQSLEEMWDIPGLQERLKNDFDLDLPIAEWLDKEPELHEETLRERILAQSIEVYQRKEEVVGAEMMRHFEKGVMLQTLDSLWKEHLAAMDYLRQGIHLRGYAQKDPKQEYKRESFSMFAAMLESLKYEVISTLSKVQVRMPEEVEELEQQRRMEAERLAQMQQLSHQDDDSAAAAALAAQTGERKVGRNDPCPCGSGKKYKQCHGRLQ
Sequence of Sialic acid-binding Ig-like lectin 9 (Homo sapiens) (Q9Y336 whole entry): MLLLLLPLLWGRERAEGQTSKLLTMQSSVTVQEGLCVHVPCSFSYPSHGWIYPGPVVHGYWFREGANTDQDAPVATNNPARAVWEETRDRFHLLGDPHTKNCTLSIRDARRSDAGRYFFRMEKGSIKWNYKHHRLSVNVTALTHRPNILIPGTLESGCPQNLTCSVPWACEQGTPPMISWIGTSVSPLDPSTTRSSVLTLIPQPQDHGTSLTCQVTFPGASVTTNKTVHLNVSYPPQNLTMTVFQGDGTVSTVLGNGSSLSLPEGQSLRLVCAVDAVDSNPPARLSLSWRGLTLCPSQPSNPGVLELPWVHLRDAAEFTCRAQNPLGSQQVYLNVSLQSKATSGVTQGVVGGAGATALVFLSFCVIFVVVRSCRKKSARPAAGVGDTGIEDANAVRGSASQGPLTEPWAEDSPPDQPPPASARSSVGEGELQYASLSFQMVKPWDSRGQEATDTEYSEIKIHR

| Structure (SMILES) | Percent Effect [1] [%] | Percent Effect [2] [%] | Percent Effect [3] [%] | Percent Effect (Trypanosoma cruzi) [%] | Percent Effect [4] [%] | Percent Effect [5] [%] | Percent Effect (Homo sapiens) [%] | Percent Effect [6] [%] | Percent Effect [7] [%] | Percent Effect [8] [%] |
| --- | --- | --- | --- | --- | --- | --- | --- | --- | --- | --- |
| COc1ccc(C2CC(=O)Nc3c2cnn3C)cc1 (stereo not given) | -6.08 | 2.7 | -3.92 | -9.99 | -5.94 | 8.39 | 39.8 | -0.532 | 4.88 | -3.56 |
| Cc1ccc(-c2nnc(CNCCn3cc(C)cn3)o2)cc1 | 0.127 | 7.79 | 7.81 | -0.56 | 1.02 | 6.67 | -6.58 | 4.9 | 11.8 | -4.71 |
| CCN(CC1CCOC1)C(=O)Nc1ccc(N2CCCC2)nc1 (stereo not given) | -6.5 | 12.8 | -1.33 | 5.35 | 2.87 | 14.2 | 10.2 | 7.18 | 18.1 | -10.3 |
| COc1cccc(C(=O)NCCCN2CCc3ccccc3C2)c1OC | -0.301 | -5.33 | 7.23 | -2.81 | 1.77 | -5.34 | 10.1 | 2.63 | 0 | -4.32 |
| CN1CCC/C1=N\S(=O)(=O)c1ccc(NC(=O)c2ccc(F)cc2)cc1 | 1.02 | 26 | 3.66 | 6.34 | 28.5 | 9.82 | 14.2 | 5.88 | 28.2 | -9.94 |
| Cc1cc(C2CCCN2Cc2ccn(C)c(=O)c2)no1 (stereo not given) | -3.32 | -10.3 | 3.98 | 9.11 | 1.64 | 8.45 | 4.2 | 3.35 | 8.43 | -0.427 |
| Cc1cc(CN(C)C(=O)c2ccc(Cl)c(S(C)(=O)=O)c2)no1 | -9.03 | 13.3 | 7.77 | 3.81 | -4.88 | 9.41 | 6.05 | 1.58 | 10.3 | -11.5 |
| CCO[C@@H]1CO[C@@]2(CCCN(S(=O)(=O)c3cccnc3)C2)C1 | -2.66 | 11.7 | -9.59 | -4.97 | 3.64 | 18.3 | 6.27 | 5.79 | 5.13 | 2.99 |
| COc1cc(C(=O)N2CCCS2(=O)=O)cc(Cl)c1OC | -4.13 | 24 | 3.41 | -0.602 | -4.88 | 9.07 | 7.8 | 4.74 | 15.4 | -12.8 |
| COCc1nc(C(=O)NS(=O)(=O)c2cc(F)ccc2F)cs1 | -3.64 | -2.56 | -5.81 | -1.41 | -1.64 | -0.939 | 22.9 | -0.478 | -6.02 | 4.47 |
| O=C(c1ccco1)N1C[C@H]2CCCN(Cc3cccs3)[C@H]2C1 | -3.68 | 14.3 | -9.29 | -4.58 | -2.02 | 15.1 | 28.2 | 3.68 | 7.69 | -4.26 |
| Cc1cc(CNc2cc(Cl)ccc2Cl)no1 | -0.772 | 0 | 3.56 | 4.79 | 0 | 4.69 | 8.6 | -11 | 6.02 | -0.0633 |
